Source: PubChem BioAssay AID504832 (National Center for Advancing Translational Sciences (NCATS), 2011)
About 18,000 (5.8%) of roughly 310,000 compounds were called active. Another 22% or so got no clear call; they are omitted. This excerpt belongs to a sample that is enriched for actives. A number with no mark means an inactive call. Calls follow the shape of the dose curve; as a rule, active = well fitted inhibition curve with a large enough effect; inconclusive = small, poorly fitted or top-dose-only effect, or another doubt; inactive = no such curve, though single readings can be large or run the other way. Non-standard residues stand in square brackets, D forms with d. Residues, ends and D or L forms follow the SMILES beside them. *: point of attachment. PhAc = O=C(Cc1ccccc1)*

Experiment: Primary qHTS for delayed death inhibitors of the malarial parasite plastid, 48 hour incubation
Conditions: P. falciparum luciferase growth in erythrocytes; series mostly up to 28.7 µM; activity change, negative = inhibition: at the top concentration
Procedure, shortened: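 First compound was added to culture medium, then infected red cells at 0.1% parasitemia and 2% hematocrit (final). After incubation at 37 C under 5% CO2, luciferase detection reagent was dispensed and light output recorded.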
% is scaled to controls: 0 for no effect and ±100 for the full control effect; potency is read from the fitted curve at half-maximal effect.

Compound	activity change, negative = inhibition	Potency
CN1c2ccc([N+](=O)[O-])cc2C(C)(C)C12C=Cc1cc(C(=O)O)ccc1O2 (stereo unspecified)	16.2% [at 0.00184 µM]	–
COc1ccccc1NC(=O)COC(=O)Cc1ccc(S(=O)(=O)N2CCCCC2)s1	11.4%	–
CC(C)C[C@@H](NC(=O)[C@H]1CCCN1C(=O)Cc1ccccc1)C(N)=O (PhAc-[dP]-[dL]-NH2)	8.09% [at 0.00184 µM]	–
CCc1ccc(N(C(=O)c2csnn2)C(C(=O)NC2CCCCC2)c2ccncc2)cc1 (stereo unspecified)	-0.523%	–
CN(Cc1cccc2ncccc12)C(=O)CC1C(=O)NCCN1Cc1ccc(F)cc1 (stereo unspecified)	-6.35%	–
Cc1ccc(C(=O)OCC(=O)NC(=O)Cc2ccccc2)c(O)c1	0.538%	–
COc1ccc(S(=O)(=O)n2nc(C)c(S(=O)(=O)N3CCOCC3)c2C)cc1	10.2%	–
COc1cc(-c2n[nH]c(=S)n2Cc2ccccc2)cc(OC)c1OC	-6.15%	–
Cc1coc2c1c(C)cc1oc(=O)c(CC(=O)NCC(=O)N[C@H](C(=O)O)C(C)C)c(C)c12	-9.45% [at 0.00184 µM]	–
N=c1c2c(-c3ccccc3)c(-c3ccccc3)n(Cc3ccccc3)c2ncn1CCCO	–	2.33 µM (active)
CCCn1nc(C(=O)Nc2ccc3nc(C)sc3c2)c2ccccc2c1=O	0.708%	–
COc1ccc(N2CCN(C(=O)CNC(=O)c3ccc(Br)o3)CC2)cc1	-1.91%	–
Cc1nc2ccccc2n1CC(O)c1ccccc1 (stereo unspecified)	0.0018%	–
CC1CCC(NC(=O)CN(C)S(=O)(=O)c2ccc3c(c2)c(=O)n(C)c(=O)n3C)CC1 (stereo unspecified)	-14.7%	–
CC1CCN(C(=O)/C(=C\c2ccccc2)NC(=O)c2ccccc2)CC1	0.253%	–
CC1(C)CC(=O)C2=C(C1)Nc1cc(C(=O)c3ccccc3)ccc1NC2c1ccccn1 (stereo unspecified)	-3.64%	–
O=C(NCCc1c[nH]c2ccccc12)C(=O)NCC1CCCO1 (stereo unspecified)	13.2%	–
CCOc1ccc(S(=O)(=O)Nc2ccc(OC)nc2)cc1	8.27%	–
COc1ccc(CC(=O)Nc2nc(-c3ccc(F)c(F)c3)cs2)cc1OC	-10.2%	–
CCOCCn1c(-c2ccccc2)nc2ccccc21	0.39%	–
CCOc1ccc(S(=O)(=O)NCCC(=O)NCC2CCCO2)cc1 (stereo unspecified)	3.77%	–
CCOc1ccc(C(=O)NCC(=O)N2CCN(c3ccc(C(F)(F)F)cn3)CC2)cc1	-12.7%	–
CC1(C)CCc2nc(SCc3ccccc3)c(C#N)cc2C1	–	5.22 µM (active)
COc1cc([C@H](Cc2ccccc2)NC(C)=O)oc(=O)c1	–	9.28 µM (active)
COc1cc(C(=O)N2CCN(C/C=C/c3ccccc3)CC2)cc(OC)c1C	–	10.4 µM (active)
CC(=O)O[C@H]1CC[C@@]2(C)[C@@H](CC[C@@H]3[C@@H]2CC[C@]2(C)[C@@H](C(C)(C)O)C[C@@H]32)C1	-8.46%	–
